PubChem BioAssay

Experiment: compound effects on differentiated 3T3-L1 adipocyte viability – cell-based, 3T3-L1 adipocytes, calcein-AM fluorescence, 48 h, basal, profiling panel (AID 1163); note: test concentration not given here
Conditions: 3T3-L1 adipocytes viability, higher = more signal

Point of comparison: `CC(C)[Si]1(C(C)C)O[C@@H](c2ccccc2)c2cc(-c3ccc(-c4ccc(Cl)c(Cl)c4)o3)nc(-c3ccccc3)c21`, z-score -0.277. Against it:
- OCCCC1=CC(c2cccs2)N(Cc2cc3c(cc2Br)OCO3)CC1 (stereo not given) — higher, 1.03
- CCOC(=O)C[C@H]1[C@H](OC(=O)c2ccc(C(=O)c3ccccc3)cc2)[C@@H](NC(=O)c2ccc3ccccc3c2)c2cc(OCCCO)ccc2N1C(=O)Cc1ccc(OC)cc1 — higher, 0.539
- C=C(CC1([C@@H](NP(=O)(c2ccccc2)c2ccccc2)[C@H]2C[C@@H]2CCCC)CC1)c1ccccc1 — lower, -0.523
- COc1cc(COC(C)=O)ccc1OC(C)=O — higher, 0.223
- C=C(CCCC)/C(=C/C[C@@H](OC(=O)c1ccncc1)c1ccc(OCCO)cc1)c1cc(C(=O)OC)ccc1OC — higher, -0.18
- C=C(CCCC)C(=O)CC[C@@H](OC(=O)c1ccccc1-c1ccccc1C(=O)O)c1ccc(OCCO)cc1 — higher, 1.22
- COCCOC(=O)N1C(=O)[C@@]2(c3cc(C#CCC(C(=O)OC)C(=O)OC)ccc31)[C@H](C(=O)Nc1nc3ccccc3s1)[C@H]1C(=O)O[C@H](c3ccccc3)[C@H](c3ccccc3)N1[C@@H]2c1ccccc1OCCO — higher, 0.6
- NC(=O)N1C(=O)C2C(C1=O)C1C=C(c3ccc(CO)cc3)C2C(c2cccs2)N1Cc1cccc(OC(F)(F)F)c1 (stereo not given) — higher, 0.868
- COCCOC(=O)N1C(=O)[C@@]2(c3cc(C#CCNC(N)=O)ccc31)[C@H](C(=O)N1CCN(c3ncccn3)CC1)[C@H]1C(=O)O[C@H](c3ccccc3)[C@H](c3ccccc3)N1[C@@H]2c1ccc(OCCO)cc1 — higher, 0.148
